Laboratory results published in PubChem BioAssay AID1794845 (National Center for Advancing Translational Sciences (NCATS), 2023).
Fewer than 10 of roughly 6,900 compounds were called active. The call rests on the fitted dose curve; in most records, active means well fitted curve in the direction sought with a large enough effect; inconclusive means small, poorly fitted or top-dose-only effect, or another doubt; inactive means no such curve, though single readings can be large or run the other way. The list is a sample of the results.

Each molecule was assayed against Metallo-beta-lactamase type 2 (Klebsiella pneumoniae) (UniProt C7C422) (assay: qHTS to identify inhibitors of the New Delhi Metallo-beta-lactamase (NDM): primary screen against the NCATS Gemini Collection). Details: NDM-1 enzyme, meropenem hydrolysis, absorbance 300 nm; series mostly up to 38.4 µM; activity % (negative = inhibition): at the top concentration.
Metallo-beta-lactamase type 2 (Klebsiella pneumoniae), sequence (C7C422 whole entry, looked up): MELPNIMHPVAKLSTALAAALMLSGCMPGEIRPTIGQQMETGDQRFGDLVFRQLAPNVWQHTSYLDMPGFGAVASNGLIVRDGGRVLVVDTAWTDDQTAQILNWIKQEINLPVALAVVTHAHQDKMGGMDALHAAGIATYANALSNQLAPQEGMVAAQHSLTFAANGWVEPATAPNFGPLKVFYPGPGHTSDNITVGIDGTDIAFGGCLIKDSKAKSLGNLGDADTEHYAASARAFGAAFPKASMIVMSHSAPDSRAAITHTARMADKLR
Source text: Assay Submitter (PI): James Inglese Ph.D., Patricia Dranchak Ph.D., Mahesh Aitha Ph.D. Assay Development and Screening Technology Laboratory (ADST) National Center for Advancing Translational Sciences (NCATS), Rockville, MD National Institute of Health (NIH), Bethesda, Maryland The metallo-beta-lactamases (MBL) are a main antibiotic resistance mechanism evolved by bacteria. There is an urgent clinical need for MBL inhibitors to mitigate this growing threat. To support a machine-based learning study, qHTS has been used to experimentally test inhibitors identified by prediction tools.
PROTOCOL TABLE (as described by Inglese et al., 2007) SEQUENCE No. (e.g., 1, 2, 3, etc.); […] (e.g., enzyme, Incubation, Reagent, etc.); VALUE; DESCRIPTION 1; NDM-1; 4 uL of 3 nM enzyme [2 nM final] in 50 mM HEPES (pH 7.0), 1 uM […], 0.01% Tween20; Use BioRaptr to dispense into Aurora black, clear bottom low base 1536-well plates 2; Compounds; 23 nL; Use Pin Tool (Wako) to transfer DMSO control and library compounds in DMSO 3; Incubate; >30 min 4; Reagent; 2 uL of 150 uM meropenem [50 uM final] 5; Incubate; 30 min. 6; Detector; Absorbance at 300 nm (bandwidth = 5 nm, 25 flashes/well) on Tecan Infinity NOTES (numbers refer to sequence above) 1; Column 1 of each plate received assay buffer without enzyme and columns 2-48 received enzyme for a final assay concentration of 2 nM. 2; Control plate contained DMSO in columns 1, 2, 3, and 4. 3; Compound interaction with enzyme. 4; Meropenem substrate was prepared in the same assay buffer as step 1 for a final assay concentration of 50 uM and added to all wells across the assay plates. 5; Substrate interaction with enzyme, plateau phase of kinetics. 6; Default reader settings were applied for absorbance read at 300 nm, bandwidth = 5 nm, 25 flashes/well. References: Inglese J, Shamu CE, Guy RK. 2007. Reporting data from high-throughput screening of small-molecule libraries. Nat Chem Biol. doi:10.1038/nchembio0807-438 Yasgar A, Shinn P, Jadhav A, Auld D, Michael S, Zheng W, Austin CP, Inglese J, Simeonov A. 2008. Compound Management for Quantitative High-Throughput Screening. J Lab Autom 13:79 - 89. doi:10.1016/j.jala.2007.12.004
Further: % of control where 0% means no effect.

Activity % (negative = inhibition), inactive:
CN1C(=O)[C@H]2CN(Cc3cn[nH]c3-c3cccs3)C[C@H]2C1=O 1.58%
CCOCCn1c(=O)[nH]c2cc(C(=O)NCCn3cnnc3)ccc21 3.21%
Cn1cnnc1-c1nn(C)c2c1CNCC2 3.66%
COc1ccc(-c2nc(N3CCOCC3)cc3c2CN(Cc2ccccc2)C3=O)cn1 2.36% [at 57.5 µM]
O=C(c1ccc(Cl)cc1)N1CCN(Cc2ccccc2-c2cccnc2)CC1 11.2%
CCOCCn1nc(C)cc1C(=O)N[C@H]1[C@H]2CCO[C@H]2[C@@H]1N(C)C -0.113%
CCn1c(CO)nnc1C1CC(NC(=O)c2[nH]c3ccc(OC)cc3c2C)C1 (centres undefined) 13.2%
O=C(NCCCc1ccccc1F)[C@@]12CNC[C@@H]1CN(Cc1ccccc1)C2 2.98%
CCCNc1ccc2nncn2n1 -0.753%
COc1cc(OC)cc(-c2onc(C)c2C(=O)NCc2ccccc2C)c1 0.744%
CS(=O)(=O)NC[C@H]1Cn2ccnc2CO1 -0.563% [at 77.1 µM]
Cc1noc(C)c1[S+](=O)([O-])N1CCc2nc(-c3ccccc3)nc(-c3ccc(Cl)cc3)c2C1 6.08%
Cc1ccc2nc(C(NC(=O)C3CCN(CC(N)=O)CC3)C(C)C)[nH]c2c1 (centres undefined) -0.481%
COc1cc2c(cc1NS(C)(=O)=O)C(c1cccc3c1OCO3)CC(=O)N2 (centres undefined) 0.737%
Cn1cc(-c2ccc3c(n2)CN(Cc2ccc(F)cc2)C(=O)CO3)cn1 8.04% [at 57.5 µM]
Cc1nn(-c2ccccc2)c(C)c1Cc1nc(C(C)C)no1 10.3%
Cn1cncc1C(=O)N1CCC2(CC1)CNC(C(=O)O)C2 (centres undefined) 43.9%
COc1cccc(N2CCN(C(=O)c3noc(-c4ccc(C)cc4)n3)CC2)c1 4.04%
CCc1c(C)nn(CCNC(=O)c2cc(S(N)(=O)=O)ccc2F)c1C -0.662%
COc1cc(F)ccc1-c1nc(-c2c(C)noc2C)cc2cc(C)oc12 27.1% [at 57.5 µM]
COCCCN(CCC(=O)NCc1ccc2c(c1)OCO2)C(=O)c1cc(C)oc1C -9.84%
Cc1cnc(CCNS(=O)(=O)c2cccc(F)c2)n1C(C)C 0.39%
Cc1cccnc1NCCNC(=O)c1ccc(S(N)(=O)=O)cc1 13%
CCCN1CCC2(CCN([S+](=O)([O-])c3cccs3)CC2)Oc2ccccc21 -2.6%
Cc1ccc(C(=O)N2CCCC2C(=O)N2CCCC2c2nc3ccncc3[nH]2)cc1 (centres undefined) 0.286%
O=C(c1ccoc1)N1CCN(c2cc(C3CC3)ncn2)CC(O)C1 (centres undefined) 18.2%
Cc1n[nH]c(C)c1CNC(=O)C1CCN(c2cn[nH]c(=O)c2)C1 (centres undefined) 10.8%
COCCC1(NC(=O)C2CC2)CCN(C(=O)c2ccccn2)CC1 5.91%
O=C1CC2(CCN(C(=O)c3ccccn3)C2)Nc2ccccc2N1 (centres undefined) -2.18%
O=C1Cc2c(-c3ccccc3OCc3ccccc3)n[nH]c2CN1Cc1ccccn1 9.35% [at 57.5 µM]
CCCc1ccc2oc(C(=O)N(C)CCC3CCCCO3)c(C)c2c1 (centres undefined) 4.21%
O=C1NCCCc2[nH]c(-c3cnn(-c4ccc(F)cc4)c3)nc21 23%
CCc1nc2c(c(-c3ccc(Cl)cc3)n1)CN(Cc1ccccn1)CC2 102%
CCN1CCC(CC(=O)N2CCC(C3CCN(C(=O)NC)CC3)C2)CC1 (centres undefined) 26.7%
CN(C)S(=O)(=O)N1CCc2nn(C)c(=O)n2CC1 10.1%
CC(=O)c1ccc(NC(=O)N[C@H]2CCN3C(=O)[C@@H](Cc4ccccc4)NC(=O)[C@H]23)cc1 13.7% [at 57.5 µM]
CCn1ccc(C(=O)N2CC(c3nc(CCOCC4CC4)no3)C2)n1 -0.382%
NC(=O)[C@@H](Cc1ccccc1)NC(=O)[C@@H]1C[C@@H](NS(=O)(=O)c2cccs2)CCN1C(=O)CSCC(=O)O 0.756%
COc1cccc(CCC(=O)N2CCC(OCC3CC3)C2)c1 (centres undefined) 22%
CN1C(=O)CC[C@]2(C(=O)NCc3ccco3)CCCC[C@@H]12 73.1%
Cc1cn2nnc(C(=O)N3CCC(C(=O)Nc4cccc(F)c4)CC3)c2c(=O)[nH]1 -2.5%
COc1ccc(CN(C)C2CCCN(CCc3ccccc3)C2)c(OC)c1OC (centres undefined) -2.17%
CC(=O)N1CCC(OCCOc2ccccc2)CC1 -7.31%
CCOc1c(CN(C)C(=O)Cn2cccc(OC)c2=O)cccc1OC 1.77%
Oc1ccccc1CN1CC(CNc2cccnc2)C2(C1)CN(c1ccccc1)C2 (centres undefined) 28.9% [at 57.5 µM]
O=C(CC1CCCC1)N1C[C@@H](CO)[C@@H]2Oc3ccc(Cl)cc3[C@@H]21 7.23%
COC1CCOC2(CCN(C(=O)Cc3ccccc3)CC2)C1 (centres undefined) -13.9%
CCc1ccc(S(=O)(=O)N2c3ccccc3CC2c2nnc(C3CCOCC3)o2)cc1 (centres undefined) 0.344%
CC(C)(C)OC(=O)N1CC(NCc2cccc(F)c2F)C1 40% [at 57.5 µM]
C1=C(c2nc(-c3ccncc3)cc3c2ccn3Cc2cccnc2)CCOC1 17.9% [at 57.5 µM]
COC(=O)N1CCCCC1C(=O)N1CCC2(CC1)c1nc[nH]c1CCN2C (centres undefined) -2.82%
O=C(N1CCCCCC1CN1CCOCC1)C1(c2ccccc2)CC1 (centres undefined) 12.4%
CCC1CN(C(=O)c2ccc(NCc3cnn(CC)c3)nc2)CCN1C(C)C (centres undefined) 1.35%
N#CC1CCN(C(=O)C2CCN(C(=O)c3ccc(-c4cncnc4)cc3)CC2)CC1 -3.71%
CC(C)C(=O)N1CCC(NCCOc2ccccc2Cl)CC1 12.6%
CC(C)N(Cc1nccn1C)C(=O)CC(c1ccccc1)c1ccccc1F (centres undefined) 23%
CCc1ccccc1NC(=O)N1C[C@@H](F)C[C@H]1C(=O)N1CCc2ccccc2C1 0.167%
COCCOCc1nc(C2CCCN2C(=O)Nc2ccc(F)cc2F)no1 (centres undefined) -10%
COc1ccc(NC(=O)[C@@H]2C[C@H](c3ccc(F)cc3)N(Cc3ccccc3Cl)C2)cn1 6.46% [at 57.5 µM]
CN(C)C(=O)N1CCC2(CC1)CC(c1cccc(C(F)(F)F)c1)=NO2 -0.151%
COC1CCOC2(CCN(C(=O)CCc3nc4ccccc4s3)CC2)C1 (centres undefined) 18.8%
Cc1cc(C)n(C2CCN(c3nccc(-c4ccccn4)n3)C2)n1 (centres undefined) 25.4%
CN(C)Cc1nnc(C2CC(NC(=O)Cc3c[nH]c(=O)n(C)c3=O)C2)n1C (centres undefined) -2.57%
O=C(C1CCCN1C(=O)Cc1ccc(F)cc1)N1CCC(N2CCOCC2=O)CC1 (centres undefined) 12.7%
O=C1CCC(C(=O)N2CCSCC2)CN1CCc1cccc(F)c1 (centres undefined) 6.53%
CCN(Cc1ccncc1)C(=O)c1coc(COc2cccc(C(F)(F)F)c2)n1 0.141%
CCOC(=O)[C@H]1C[C@]2(CCCCNC2=O)N(C(=O)c2cccc(OC)c2)[C@H]1c1ccco1 -4.71%
Cc1cn2nc(C(=O)N3CCC(C(=O)NCc4ccccn4)CC3)cc2c(=O)[nH]1 18.9%
Cn1cc(CN2C[C@H](C(=O)Nc3nccs3)C[C@@H]2c2cccc(C(F)(F)F)c2)cn1 4.37% [at 57.5 µM]
COc1ccc(C(=O)N2CCC[C@H]2c2nc(-c3ccccc3)no2)cc1 5.95%
COc1ccc(NC(=O)c2nc3sccn3c2-c2cccc(OC)c2)cc1 27.7%
C[C@@H]1CN(C(=O)CN2CCN(c3ncccn3)CC2)C[C@@]1(O)C1CCC1 14.1%
Cc1nc(C)c(C(=O)N2CCC(Cc3nc(C4CC4)n[nH]3)CC2)s1 18.2%
Cn1cc(CN2CCN(c3ccc(C#N)cn3)CC2)c(-c2ccccc2)n1 12.2%
CCc1cc(=O)n(CC(=O)N2CCN(c3ccccc3OC)CC2)c(-c2ccccc2)n1 -0.786%
COCCN1C[C@@H]2[C@H](c3ccccc31)[C@@H](CO)[C@@H](c1ccccc1)N2C(=O)COC(C)=O 4.01%
Cc1ccc(CNC(=O)N(C)CC2CCOCC2)cc1 -0.782%
COCC(=O)N1CCC(C2CCN(C(=O)c3ccncc3)CC2)C1 (centres undefined) -0.46%
COc1cccc(CCC(=O)N2CCC3(CC2)N=C(c2ccccc2)NO3)c1 16.3%
CCN1c2cc(C(=O)NCc3cccc(OC)c3)ccc2C(=O)N2CCCCCC21 (centres undefined) -1.41%
c1coc(-c2nnc([C@H]3CCN(Cc4c[nH]c5ccccc45)C3)o2)c1 37.1% [at 57.5 µM]
C[C@@H]1CN(C2(C(=O)NCc3n[nH]c4c3CCC4)Cc3ccccc3C2)C[C@H](C)O1 0.0426%
CCOC(=O)C1c2c(OC)ccc3c2C(=CC(C)(C)CO3)CN1C(=O)C1CC1 (centres undefined) 2.76%
Cc1cccc(-c2nc3ccc(C(=O)NC4CCCCCC4)cc3o2)n1 29% [at 57.5 µM]
O=C1CCN(C(=O)[C@@H]2CCCN2C(=O)Nc2ccccc2)CCCCCCN1 -1.52%
CCc1ccc(NC(=O)Cn2nc3n(c2=O)CCCC3)cc1 -0.266%
COCC1CN(C)CC12CCN(Cc1sccc1C)CC2 (centres undefined) -2.49%
Fc1ccccc1-c1noc(NCCc2ccc(Cl)cc2)n1 14.8%
Nc1nc(CCC(=O)N[C@@H]2[C@@H](Cc3ccccc3)[C@H]3OCC[C@@H]23)cs1 -5.81%
O=C([C@H]1C[C@H](Oc2cccnc2)CN1C(=O)c1ccc2ccccc2n1)N1CCOCC1 27%
O=S(=O)(c1cnc[nH]1)N1CCC(c2nc(CCOCC3CC3)no2)C1 (centres undefined) -2.63%
CCc1ccc(CN2CCN(c3ccc(C(N)=O)cn3)CC2)nc1 17.8%
COCC(=O)N(C1CCOCC1)C1CCN(C(=O)c2cccnc2C)CC1 10.8%
CC(C)CCN1CCC(N2CCN(C(=O)c3ccc(Br)o3)CC2)C1=O (centres undefined) 57%
Cc1cc(C(=O)NC2CCCC2)c2c(C3CCNC3)noc2n1 (centres undefined) 1.69%
CCS(=O)(=O)N1CCC2(CCC2OC)CC1 (centres undefined) 27.6%
Cc1cnc(CC2CCN(S(=O)(=O)c3ccc4c(c3)CCC4)CC2)n1CC1CC1 12.7%
CC1CCCCN1Cc1nnc2cc(-c3nc(-c4ccccc4)no3)ccn12 (centres undefined) 11.3%
COc1ccc(CN2CCc3nc(N4CCN(C)CC4)[nH]c(=O)c3CC2)c(OC)c1OC 2.04%
Cn1nc2n(c1=O)CCN(C1CCSCC1)CC2 2.04%
COc1ccccc1CC(=O)Nc1cccn2nc(C(C)C)nc12 4.57%
O=C(C1CCCN([S+](=O)([O-])c2cccc(C(F)(F)F)c2)C1)N1CCC(c2nc3ncccc3[nH]2)C1 (centres undefined) 3.41%
O=C(COc1cccc(-c2nnc3n2CCCC3)c1)NCc1ccccc1 -4.92%
CCNC(=O)c1c(C)oc2c1CN(Cc1ccc(Br)o1)CC2 6.18%
